In all, about 150,000 compounds went through this assay and about 540 (0.36%) showed an effect of 50% or more. The entries come from a sample that favours strong results as a whole.
Test system: Plasmodium falciparum
Assay: Primary screen in NF54 nanoGlo assay, in single point, at 2uM, 72h; a lower Z score goes with more inhibition
Assay type: functional, Erythrocyte
Details: timepoint 72 hour

Compound | % Inhibition [%] | Z score
Cc1cc(C)nc(-n2nc(C)c(CCc3ccccc3)c2O)n1 | 32 | -3.67
c1ccc2c(C(c3c[nH]c4ccccc34)c3c[nH]c4ccccc34)c[nH]c2c1 | -27 | 3.19
c1ccc(CN2CC[C@H](N3CCOCC3)C2)cc1 | 3 | -0.34
COc1cc(OC)cc(C(=O)Nc2ccc3nc(N4CCC(C)CC4)cc(C)c3c2)c1 | 58 | -3.66
Oc1ccc2ncccc2c1[C@@H](Nc1ccccn1)c1cccc(Cl)c1 | 34 | -3.9
Cc1cccc(CNC(=O)[C@H]2CCN(c3cn[nH]c(=O)c3)C2)c1 | -12 | 1.58
Cn1c(Cc2n[n+]3c(-c4ccccc4)cc(-c4ccccc4)nc3n2C)n[n+]2c(-c3ccccc3)cc(-c3ccccc3)nc12 | 95 | -10.43
C[C@@H](C(=O)Nc1ccc(F)cc1)N1CCC(NS(=O)(=O)c2cccs2)CC1 | 32 | -3.04
CC(C)(C)OC(=O)CCc1cccnc1C(=O)O | -18 | 1.85
O=C(NC(C1CC1)C1CC1)c1coc(COc2cccc(F)c2)n1 | -6 | 1.01
CC(C)c1cnc(NCCCC[C@H]2CCCO2)nc1 | 48 | 0.41
CCC(=O)Nc1ccc(Oc2c(C)c(C(=O)O)nn2-c2ccccc2C)c(S(=O)(=O)N[C@@H](C)CC)c1 | -10 | 0.97
CN(C)C1(CNc2ncc(F)cn2)CCCC1 | -3 | 0.48
Cc1ccc(C)c(C(=O)Nc2cnc(-n3nc(C)cc3C)nc2)c1 | 5 | -0.75
Cc1ccc(NC(=O)c2c(C)nc3sc(C(=O)NCc4ccccc4)c(N)c3c2-c2cccnc2)c(C)c1 | 21 | -3.35
OC1(c2csc(CN3CCOCC3)n2)CCN(Cc2ccccn2)CC1 | -9 | 1.39
COc1ccc(C(=O)N(C(=O)c2ccc(OC)cc2)c2c3c(nc4ccccc24)CCCC3)cc1 | 69 | -5.66
O=c1c2ccccc2nc(Cc2ccccc2)n1Nc1ccccc1 | -13 | 1.76
CN(C)c1cncc(-c2cc(O)cc(CC[C@H]3CCCCN3)c2)n1 | -2 | 0.33
C[C@@H](CNc1nc(-c2ccccc2)nc2ccccc12)N1CCOCC1 | -9 | 1.51
C[C@H](Nc1ccc(C#N)cn1)c1cccc(-n2cccn2)c1 | 0 | 0.03
CCC(CC)C(=O)N(Cc1ccc(-c2ccc(Cl)cc2)o1)[C@H]1CCS(=O)(=O)C1 | -7 | 0.86
COc1ccc(-c2cncc(CN3CCCC3)c2)cc1OC | -9 | 1.71
Cc1c(CN(C)C(=O)c2ccc(-c3ccc4c(c3)OCC4)cc2)cnn1C | -20 | 2.12
O=C(c1cnnn1-c1cccc(F)c1)N1CCCC12CCC2 | -1 | 0.15
COc1ccc(Cl)cc1-c1cc(C(=O)N2CCOCC2)ccn1 | 3 | -0.54
CCN(CC)C(=O)c1cnc2snc(C)c2c1N1CCC(C(=O)Nc2c(C)cc(C)cc2C)CC1 | 54 | -10.3

Compound | % Inhibition [%] | Z score
Cc1ccc(F)c(NS(=O)(=O)c2cc(-c3ccn[nH]3)oc2C)c1 | 2 | -0.25
O=C(Nc1[nH]c(=O)ncc1F)c1cccc2ccccc12 | 85 | -7.83
c1ccc2cc(-c3ccc4ccccc4n3)ccc2c1 | 41 | -1.59
N#Cc1c(CN2CCOCC2)cc(=O)n2c1[nH]c1ccccc12 | 35 | -0.01
COc1cccc(C(=O)Nc2c3c(nc4ccccc24)CCCC3)c1 | 1 | -0.12
Cc1sc2nc(-c3ccccn3)nc(NCC(=O)N3CCC(O)CC3)c2c1-c1ccccc1 | 25 | -2.12
Cc1nc(CNC[C@H](O)c2ccc(Cl)c(F)c2)cs1 | 10 | -1.19
COC(=O)C1CN(C(=O)CCc2cnn(C)c2)CC1c1ccccc1 (stereo unspecified) | -13 | 2.28
COCCNC(=O)CCc1cn(-c2ccccc2)nc1-c1ccc2c(c1)OCO2 | -10 | 1.35
CN(Cc1cn(C)nn1)CC1CCOCC1 | -11 | 2.06
Cc1ccccc1C(=O)Cc1ncc[nH]1 | 87 | -5.77
Cc1nc2cc(NC(=O)[C@@]3(C)CCCN(C(=O)c4ccccc4)C3)ccc2o1 | 55 | -8.5
Cc1cc([C@H](Nc2ccccn2)c2ccccc2)c(NC(=O)c2ccccc2)s1 | 31 | -0.7
CC(C)(C)[C@H]1CCc2c(sc(NC(=O)C3(F)C(F)(F)C(F)(F)C(F)(F)C(F)(F)C3(F)F)c2C#N)C1 | 77 | -6.03
COC(=O)c1ccccc1NC(=O)C[C@@H]1Nc2cccc3cccc(c23)NC1=O | -5 | 0.52
Cc1ccc(C(=O)Nc2cc3c4c(c2)C2CCCC2CN4CC2CCCC32)cc1 (stereo unspecified) | 57 | -4.94
Cc1ccc(C(=O)Nc2ncn(Cc3c(F)cccc3Cl)n2)cc1 | -15 | 1.74
Cc1nn(C2CCCC2)c2nc(-c3cccs3)[nH]c12 | -10 | 1.39
O=C(NCc1ccc(-n2cncn2)nc1)c1ccncc1 | -19 | 1.67
O=C(Cn1nnc2ccccc21)N(Cc1nc(-c2ccccc2)cs1)C1(C(=O)Nc2ccc3c(c2)OCO3)CCCC1 | -7 | 0.77
CN1CCCN(c2nc(C(F)(F)F)nc3cc4c(cc23)OCO4)CC1 | -8 | 1.28
CCC(C(=O)Nc1ccc2c(c1)CN(CCc1ccc(OC)c(OC)c1)C(=O)C(C)O2)c1ccccc1 (stereo unspecified) | 91 | -17.08
CC[C@@](C)(CNC(=O)COCc1cccc(OC)c1)N1CCOCC1 | -4 | 0.5
COCCCN(Cc1ccco1)C[C@H](O)COC(C)(C)C | 2 | -0.27
COc1ccccc1-c1cc2nc(C)cc(N3CCN(CCO)CC3)n2n1 | -14 | 1.98
C[C@H](NC(=O)c1cncc(O)c1)c1nncn1C | -4 | 0.69

Source: ChEMBL document CHEMBL4888484, “Replenishing the malaria drug discovery pipeline: Screening and hit evaluation of the MMV Hit Generation Library 1 (HGL1) against asexual blood stage Plasmodium falciparum ,using a nano luciferase reporter read-out” (2022)
